Results on 15 compounds are retold here after paper PMC5540273 (PLoS ONE, 2017).

For assay [1], the system named is PIKFYVE. The conditions noted are these: concentration: 1 μM, replicates: in singlicate; n = 1.
Assay [2] relates to PIM1. Conditions: concentration: 1 μM, replicates: in singlicate, n = 1.
The subject of assay [3] is PIM2. The conditions noted are these: concentration: 1 μM, replicates: in singlicate; n = 1.
Assay [4] has as its system PIM3. Conditions: concentration: 1 μM, replicates: in singlicate, n = 1.
For assay [5], the system named is PIP5K1A. Conditions: concentration: 1 μM, replicates: in singlicate, n = 1.
Assay [6] deals with PIP5K1C. Conditions: concentration: 1 μM, replicates: in singlicate, n = 1.
In assay [7] the test system is PIP5K2B. The conditions noted are these: concentration: 1 μM, replicates: in singlicate, n = 1.
The test system of assay [8] is T1, PIP5K2C.
T1 construct: gene PIP4K2C
The conditions noted are these: concentration: 1 μM, replicates: in singlicate, n = 1.

Assay [9] relates to T2, PKAC-alpha.
T2 construct: gene PRKACA
The conditions noted are these: concentration: 1 μM, replicates: in singlicate, n = 1.

The subject of assay [10] is T3, PKAC-beta.
T3 construct: gene PRKACB
Conditions: concentration: 1 μM, replicates: in singlicate, n = 1.

The structures appear in SMILES notation. Values joined by “and” are separate entries in the source; they are usually repeats but may differ in a detail not shown here. Equal entries are not always repeated. Where two headings read alike, the source gives them in different places.
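Also: KINOMEscan kinase panel screen.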

`NCCNS(=O)(=O)c1ccc(-c2ccnc3[nH]ccc23)cc1` [GSK977617]: the “%Inh” value in [1] was 0%; in assay [2] (1 µM) it was 56% and 35%; in assay [3], 0%; in assay [4] (1 µM), 40% and 0%; in assay [5] (1 µM) it was 61% and 30%; in [6] (1 µM) it was 83% and 62%. Also, the “%Inh” value was 76% and 35% in assay [7] (1 µM); 17% and 13% in [8] (1 µM); 99.3% and 98.8% in [9] (1 µM); 99.2% and 98.3% in assay [10] (1 µM).
Consider `COc1ccc(Nc2nccc(N3CCC(NC(=O)Nc4cc(C)ccc4C)C3)n2)cc1` (stereo not drawn) [GSK1379741], for which the “%Inh” value worked out at 0% in assay [1]; 0% in assay [2]; 0% in assay [3]; 0% in [4]; 1% in [5]; 25% in [6]. Moreover, the “%Inh” value is 10% in [7], 9% in assay [8], 0% in assay [9] and 0% in assay [10].
Regarding `Cc1cccc(Cn2ccn3c(=O)cc(N4CCOCC4)nc23)c1` [GSK2297542], the “%Inh” value came to 0% in assay [1]; 29% in assay [2]; 0% in assay [3]; 13% in [4]; 0% in assay [5]; 36% in [6]. Moreover, the “%Inh” value in assay [7] is reported as 2%; in assay [8], 6%; in assay [9] it was 16%; in assay [10], 1%.
`CC(C)Oc1ccc2c(-c3ccnc(Nc4ccc(N5CCN(C)CC5)cc4)n3)cnn2n1` [GW696155]: the “%Inh” value in [1] was found to be 92.8%; in assay [2], 37%; in assay [3], 0%; in [4] it was 42%; in [5] it was 14%; in [6] it was 47%. In addition, the “%Inh” value in assay [7] was 73%; in assay [8], 87%; in assay [9], 3%; in assay [10] it was 0%.
For `O=C1NC(=O)C(N2CCc3ccccc32)=C1c1cccc(Cl)c1` [SB-408010], the “%Inh” value in assay [1] came to 4%; in [2], 16%; in assay [3], 9%; in assay [4], 6%; in [5] it was 0%; in [6] it was 39%. The “%Inh” value in assay [7] was found to be 0%; in assay [8], 0%; in assay [9], 11%; in assay [10], 14%.
In the case of `O=c1cc(N2CCOCC2)nc2n(Cc3cccc(Cl)c3Cl)c(C3CC3)nn12` [GSK2358994], the “%Inh” value in [1] was found to be 0%; in assay [2] it was 0%; in assay [3] it was 22%; in [4], 0%; in assay [5], 0%; in assay [6], 0%. In addition, the “%Inh” value is reported as 0% in assay [7], 0% in [8], 25% in [9] and 5% in assay [10].
In the case of `O=C(NOCC1CC1)c1ccc(F)c(F)c1Nc1ccc(I)cc1Cl`, the “%Inh” value was 40% in assay [1]; 0% in assay [2]; 0% in [3]; 0% in assay [4]; 0% in [5]; 3% in [6]. For the same compound, the “%Inh” value in [7], in assay [8], in assay [9] and in assay [10] was 0% each time.
Consider `Cc1cn2c(=O)cc(N3CCOCC3)nc2n1Cc1cccc(Cl)c1Cl` [GSK2334006], for which the “%Inh” value in assay [1] amounted to 50%; in assay [2], 10%; in assay [3], 0%; in [4] it was 0%; in [5], 0%; in assay [6], 30%. In addition, the “%Inh” value in assay [7] came out at 0%; in [8] it was 10%; in assay [9], 3%; in assay [10], 29%.
Take `Nc1nccc(-c2c(-c3ccc(F)cc3)ncn2C2CCN(CC(F)(F)F)CC2)n1` [SB-236560]: the “%Inh” value in assay [1] was determined as 59%; in [2], 0%; in assay [3] it was 0%; in assay [4] it was 0%; in assay [5], 47%; in assay [6], 7%. The “%Inh” value came out at 0% in [7], 60% in assay [8], 0% in [9] and 11% in assay [10].
Regarding `Cc1ccc(C(=O)NCC(N)=O)cc1-n1c(C)cc(OCc2ccc(F)cc2F)c(Br)c1=O`, the “%Inh” value in assay [1] stood at 20%; in assay [2], 23%; in [3], 19%; in assay [4], 17%; in assay [5] it was 14%; in assay [6], 46%. Further, the “%Inh” value in [7] amounted to 0%; in [8], 31%; in assay [9], 7%; in assay [10], 0%.
As for `NS(=O)(=O)CCc1cccc(Nc2nccc(-c3c(-c4cccc(NC(=O)c5c(F)cccc5F)c4)nn4ccccc34)n2)c1` [GSK336735], the “%Inh” value amounted to 0% in [1]; 0% in [2]; 0% in assay [3]; 0% in [4]; 0% in assay [5]; 36% in assay [6]. For the same compound, the “%Inh” value turned out to be 0% in assay [7], 17% in assay [8], 38% in assay [9] and 37% in [10].
On to `CCCCCc1nc2c(N)ncnc2n1CCCCC` [SKF-97255], for which the “%Inh” value is on record as 0% in [1]; 0% in [2]; 5% in assay [3]; 7% in assay [4]; 1% in [5]; 0% in assay [6]. In addition, the “%Inh” value was 0% in [7], 0% in [8], 24% in [9] and 0% in assay [10].
Take `O=C1Cc2cc(Nc3nc(NCc4cccc(S(=O)(=O)C(F)(F)F)c4)ncc3C(F)(F)F)ccc2N1`: the “%Inh” value in assay [1] is 6%; in assay [2], 100%; in [3], 0%; in [4], 6%; in assay [5], 13%; in assay [6] it was 3%. For the same compound, the “%Inh” value stood at 20% in [7], 0% in assay [8], 0% in assay [9] and 7% in [10].
Take `CN(C(=O)c1ccc(-c2cc(-c3c[nH]nc3-c3ccccn3)ccn2)cc1)C1CCOCC1` [GW810083]: the “%Inh” value in assay [1] came out at 40%; in [2] it was 0%; in assay [3] it was 0%; in assay [4], 0%; in assay [5] it was 0%; in assay [6], 31%. Also, the “%Inh” value was determined as 0% in assay [7], 49% in assay [8], 0% in assay [9] and 0% in assay [10].
Regarding `COc1cc2ncn(-c3cc(OCc4sccc4Cl)c(C(N)=O)s3)c2cc1OC` [GSK448459], the “%Inh” value in [1] came to 0%; in assay [2] it was 11%; in assay [3], 0%; in [4], 0%; in assay [5] it was 41%; in assay [6] it was 79%. For the same compound, the “%Inh” value was 20% in assay [7], 50% in assay [8], 0% in assay [9] and 0% in assay [10].
